FXN GAA850 act: increases GAA850 frataxin promoter reporter activity | activation, % at 6 µM | HEK293 lucGAA850 FXN promoter luciferase reporter, 24 h; percent of 10 µM SAHA response | actives 0.56% (n = 360,000);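 active = activation above the average of all compounds screened plus 3 SD, cutoff fixed separately per campaign, cut at about 7.5% in these data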;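 note: 0% = DMSO wells and 100% = 10 µM SAHA wells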
HSP90 refold inh: blocks HSP90-mediated luciferase refolding in reticulocyte lysate | inhibition, % at 5.6 µM | actives 0.91% (n = 290,000) | Rabbit reticulocyte lysate, luciferase refolding luminescence, 3 h | AID 1789;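 active = inhibition above the screen-wide mean plus 3 SD, computed separately per campaign, cut at about 16% in these data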;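 note: 0% = DMSO wells and 100% = 60 µM geldanamycin wells; inhibitors lower the luminescence because luciferase stays unfolded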
AHR activator: activates the human aryl hydrocarbon receptor; P35869; activation, % at 5 µM; actives 2.5% (n = 320,000); AHR-responsive luciferase reporter cells, luminescence; AID 2796; in the data active = activation above about 47%;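 note: 0% = vehicle wells and 100% = reference agonist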
HSF1 inh: HSF1 inhibition; AID 2098; activity change, negative = inhibition, % at 7.5 µM (by protocol); actives 0.77% (n = 300,000); NIH3T3-HGL HSE-luciferase, MG132-induced, luminescence 8 h; active compounds read low;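 active = more than half of replicate wells show activity change below -50%, luminescence cut by over half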;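 note: luciferase reports HSF-1 transcriptional activity via heat shock element; 0% = median of DMSO wells and -100% = zero luminescence signal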
NR0B1 inh: inhibits human nuclear receptor DAX1; inhibition, % at 6.75 µM; HEK293 Gal4-DAX1 luciferase reporter, luminescence; AID 504766; actives 0.99% (n = 340,000); P51843;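 active = inhibition above the mean over all tested compounds plus 3 SD, cut at about 4.2% in these data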;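 note: 0% = DAX1-transfected cells with DMSO and 100% = empty-vector control cells with DMSO; inhibition shows as a rise in luminescence from relieved DAX1 repression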
HSF-1 act: increases HSF-1 driven luciferase reporter signal | AID 504408 | actives 1.7% (n = 300,000) | activation, % at 9 µM | NIH3T3-HGL HSF-1 luciferase reporter, MG132, 8 h; 100% = twice DMSO control signal;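 active = mean replicate activation of at least 50% with a set share of replicates each reaching 50%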;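 note: 0% = median of the neutral control wells and 100% = twice that signal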
* marks the source's active call; other numbers are inactive results; nt = not tested or not shown. A selection: hits, their analogues and other compounds. The true share with any hit is near 5.9%.

SMILES | FXN GAA850 act | HSP90 refold inh | AHR activator | HSF1 inh | NR0B1 inh | HSF-1 act
Cc1cc(C)cc(NS(=O)(=O)c2ccc3c(c2)C(C)(C)C(=O)N3C)c1 | -3.8 | -3.8 | 2.5 | 0.6 | 0.3 | -1.1
CN(C)c1ccc(/C=N/NC(=O)c2ccccc2)cc1 | 5.0 | -2.1 | 47.0* | 11.6 | 2.6 | 18.2
COc1ccc(/C=C/C(=O)NC(=S)N2CCN(c3ccccn3)CC2)cc1OC | 0.7 | 2.6 | -1.4 | -7.0 | -0.4 | 4.0
CCOCC(=O)Nc1c(C(=O)Nc2ccc(OC)cc2OC)oc2ccccc12 | 3.1 | -2.4 | 66.6* | -2.8 | -0.6 | 6.3
Clc1ccc(-c2nsc(N3CCOCC3)n2)c(Cl)c1 | 3.5 | 11.5 | 2.0 | 27.6 | 1.3 | 62.1*
N#Cc1ccc(-c2ccc(C3Nc4ccccc4C(=O)N3O)o2)cc1 (stereo unspecified) | 0.8 | nt | -1.2 | nt | 0.7 | nt
Cc1ccc(S(=O)(=O)c2c(N)n(NC(=O)c3ccccc3C)c3nc4ccccc4nc23)cc1 | -2.6 | 2.5 | -1.5 | 10.7 | -0.2 | 46.0
Cc1c(NC(=O)C2CC(c3ccc(F)cc3)=NO2)c(=O)n(-c2ccccc2)n1C (stereo unspecified) | -1.1 | -4.6 | -2.4 | -83.9* | -0.7 | -88.3
CC(NC(=O)Cc1ccccc1F)c1ccc(F)cc1 (stereo unspecified) | 1.3 | 0.2 | -1.8 | -2.0 | 4.8* | -1.5
CC(NS(=O)(=O)c1ccccc1)C1CC2CCC1C2 (stereo unspecified) | 1.6 | nt | -1.1 | -2.6 | 1.1 | 12.0
O=C(Nc1ccc(N2CCOCC2)cc1)c1cc(-c2ccncc2)nc2ccccc12 | -0.2 | -0.3 | 5.1 | -51.9* | -0.9 | -62.9
Cc1cc(C)c(NC(=O)CN(C)CC(=O)N(C)CC(=O)Nc2c(Cl)cccc2Cl)c(C)c1 | 1.3 | nt | 0.1 | nt | -0.3 | nt
COc1cc2c(cc1NC(=O)COC(=O)CNC(=O)c1ccccc1)oc1ccccc12 | 2.4 | -2.5 | 46.4 | 12.5 | 1.7 | 31.0
CN(C)c1ccc(/C=N/NC(=O)c2sccc2-n2cccc2)cc1 | 3.1 | 3.0 | 72.2* | 29.6 | 0.6 | 41.5
C=CCn1cccc(C(=O)Nc2ccc(Cl)cc2)c1=O | 4.7 | -0.5 | 51.4* | 13.9 | -2.1 | 31.4
Cc1noc(C)c1COc1ccc(C(=O)Nc2ncccc2O)cc1 | 3.0 | nt | -2.2 | 10.0 | 0.1 | 18.1
CC(=O)c1nc2ccccc2n1CCc1ccccc1 | 1.6 | -1.2 | 55.3* | -0.9 | 1.5 | 7.1
S=c1[nH]nc(-c2cc(-c3ccccn3)nc3ccccc23)o1 | -0.9 | 0.0 | 73.5* | 1.2 | -1.7 | 2.8
Cc1cc(NC(=O)CSc2nnc(CNC(=O)c3ccc(F)cc3)o2)no1 | -0.7 | -1.1 | 2.8 | 1.4 | -0.1 | -15.1
COc1ccc(S(=O)(=O)Nc2cccnc2)c(C)c1C | 1.0 | -3.1 | 1.8 | 0.2 | 0.7 | 2.5
O=C(NN=C1c2ccccc2-c2ccccc21)c1cccc(Br)c1 | 1.4 | 1.6 | 56.1* | -12.2 | 0.2 | -19.8
O=C1c2ccccc2NC(c2ccc(-c3cccc(F)c3)o2)N1O (stereo unspecified) | 2.4 | nt | 47.4* | nt | 2.7 | nt
CCc1nc2ccc(C(=O)Nc3cccc(OCC(=O)N(C)C)c3)cn2c1N(C)Cc1ccc(N(C)C)cc1 | -1.9 | nt | nt | nt | nt | nt
O=C(Nc1ccccc1)C1=C(O)CC(c2ccoc2)CC1=Nc1ccccc1 (stereo unspecified) | 1.0 | 3.9 | -0.1 | 68.2 | -0.9 | 86.0*
COC(=O)c1cc(OC)nc2c1c(=O)n(C)c(=O)n2C | 1.9 | 2.1 | -0.8 | -2.7 | 1.7 | 4.3
O=C(CN1CCN(c2ccc(O)cc2)CC1)Nc1ccc(S(=O)(=O)N2CCCC2)cc1 | -0.1 | nt | -1.1 | nt | -1.3 | nt
CN(C)S(=O)(=O)c1ccc(C(=O)Nc2nnc(SCC(=O)NCC3CCCO3)s2)cc1 (stereo unspecified) | 1.3 | -3.3 | -0.6 | -7.9 | -0.1 | -5.2
CC1(C)CC(=O)C2=C(C1)OC(N)=C(C#N)C2c1ccccc1 (stereo unspecified) | 2.4 | -2.4 | 1.1 | -54.3* | 0.8 | -60.8
COc1cc(OC)cc(C(=O)Nc2cccc3cccnc23)c1 | 1.4 | -6.2 | 50.3* | -4.1 | -0.4 | -4.0
